The campaign covered roughly 87,000 compounds. About 360 (0.41%) were called active. Shown is part of a subset that was picked to be rich in actives. Unmarked numbers belong to inactive results. No stated cut-off is given here; in the data, active means cytotoxicity above about 50%; inactive means the rest.

The nature of this assay: HT1080 cell viability loss – fluorescence readout (AID 620).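 Further: cells exposed to compound overnight then 4 h with Alamar Blue; 0% = vehicle DMSO and 100% = killing control.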 As to conditions: at 10 µM, hits give high values.
Take `CCN1CCN(c2ncc3c(n2)CC(c2cc(OC)c(OC)c(OC)c2)CC3=O)CC1` (stereo not given): the cytotoxicity was 51.1% (active). The figure for `CCOCCCn1c(SCC(=O)Nc2ccc(C(N)=O)cc2)nc2ccccc2c1=O` is -6%. Consider `Cc1ccc(C2CC(=O)Nc3cc4c(cc32)OCCO4)s1` (stereo not given), for which the cytotoxicity was 7.9%. The figure for `CC(C)(C)c1csc(NC(=O)Cn2c(=O)oc3ccccc32)n1` is -6.8%. The value for `NC(=O)Nc1ccc(Oc2c(F)c(F)c(F)c(F)c2F)cc1` was 6%. The figure for `COc1ccc(CCNS(=O)(=O)c2ccc(N3CCCC3=O)cc2)cc1` is -12.5%; for `O=S(=O)(Nc1cccnc1)c1cccc(C(F)(F)F)c1` it is 2.9%. As for `Cc1ccc2[nH]c(C(=O)O)c(-c3ccccc3)c2c1`, the cytotoxicity is -8.4%. Regarding `CCOc1ccccc1-n1c(SCC(N)=O)nnc1-c1cccnc1`, the cytotoxicity is 7.9%. For the compound `c1ccc(CNc2nc3ccccc3[nH]2)cc1`, the cytotoxicity was 4.5%. In the case of `O=C(O)c1cccc(CN2C(=O)CSC2=O)c1`, the cytotoxicity was 3.1%. With `CCn1ncc(C2=NOC(C(=O)NCc3ccccc3)C2)c1C` (stereo not given), the cytotoxicity was 53.9% (active).

For `Nc1cccc(-c2nc3ccccc3[nH]2)c1`, the cytotoxicity was -3.9%. Turning to `CC1(C)CC(=O)C2=C(C1)OC1=C(C(=O)CC(C)(C)C1)C2c1ccc(O)cc1O`, the cytotoxicity is 63.3% (active).

For `O=C(CSc1nnc(-c2cccs2)n1Cc1ccco1)Nc1ccc2c(c1)OCO2`, the cytotoxicity was 1.2%. The value for `COc1ccccc1OCCCn1cc(C#N)c2ccccc21` was 76.4% (active). The value for `Cc1noc(C)c1CSc1nc2[nH]ncc2c(=O)n1-c1ccccc1` was 60.4% (active); that for `COC1(OC)N=C(N)C2(C#N)C(c3cccc(Oc4ccccc4)c3)C12C#N` (stereo not given) was 0.4%; that for `COc1ccc(NC(=O)c2nc3nccc(C)n3n2)cn1` was 10.5%.

Take `Cc1ccc2nc(NCc3ccccc3)[nH]c2c1`: the cytotoxicity is 63.1% (active).

As to `CCc1nnc(NC(=O)Cn2nc(-c3ccccc3OC)ccc2=O)s1`, the cytotoxicity is 10.1%.

With `CCC1CCCN1Cn1cnc2c([nH]c3ccccc32)c1=O` (stereo not given), the cytotoxicity was 2.5%. The value for `CO/N=C\C(=N\Nc1ccc(OC)cc1)C(=O)c1ccccc1` was -0.7%. With `Cc1cccc(C)c1NC(=O)CSc1nc(-c2ccco2)cc(C(F)(F)F)n1`, the cytotoxicity was 3.3%. The figure for `COc1ccc(C)c(S(=O)(=O)Nc2ccc(OCC(=O)O)cc2)c1` is -3.4%; for `CCOC(=O)C1=C(C)NC(SCC(=O)O)=C(C#N)C1c1ccco1` (stereo not given) it is -8%.

As for `CCOc1ccccc1NC(=O)N1CCC(c2nc3ccc(C)cc3[nH]2)CC1`, the cytotoxicity was -20.4%.

Take `CCOC(=O)CNc1c(-c2ccccc2)nc2ccc(Cl)cn12`: the cytotoxicity was 24.2%. In the case of `CSc1nc(-c2ccccc2)nc2[nH]ccc(=O)c12`, the cytotoxicity was 8.6%. Regarding `CCOC(=O)N1CCN(C(=O)c2ccccc2Oc2ccccc2)CC1`, the cytotoxicity is 3.5%. The figure for `Cc1ccsc1C1NC(=O)c2ccccc2N1` (stereo not given) is 7.3%; for `Cc1cc(NC(=O)CSc2nnc3c(C)cc4cc(C)c(C)cc4n23)no1` it is 11.9%. With `CCC(=O)N1c2ccccc2NC2=C(C(=O)CCC2)C1c1cccnc1` (stereo not given), the cytotoxicity is -7%.

For `Cc1cc(C(C)(C)C)nc2[nH]n(-c3ccccc3)c(=O)c12`, the cytotoxicity is -2.1%. The value for `COc1ccc(CC(=O)N2CCCc3ccccc32)cc1` was -11%. On to `Cc1ccccc1C(NC(N)=O)c1ccccc1` (stereo not given), for which the cytotoxicity was 0.3%. The figure for `CC1=C(C)/C(=N/OC(=O)c2cccc([N+](=O)[O-])c2)C=CC1=O` is 7.5%. The value for `CC(CN1CCOCC1)C(=O)c1ccccc1` (stereo not given) was -9.8%. As for `CCN1CCN(C(=O)Cn2ncc3ccsc3c2=O)CC1`, the cytotoxicity was -5.8%.

On to `COc1ccccc1OCCn1cc(C#N)c2ccccc21`, for which the cytotoxicity was -3.5%. With `Cc1onc(-c2ccccc2)c1C(=O)Nc1ccccc1N1CCOCC1`, the cytotoxicity was 3.3%. Turning to `CC(/C=N/NC(=O)c1n[nH]c2c1CCC2)=C\c1ccccc1`, the cytotoxicity was 71.7% (active). The figure for `COc1cc(C2CC(=O)c3cnc(N4CCN(Cc5ccccc5)CC4)nc3C2)cc(OC)c1OC` (stereo not given) is 52.5% (active); for `CC(=O)c1c(C)[nH]c(C(=O)N2CCN(c3ncccn3)CC2)c1C` it is -1.6%. Take `Cc1ccc(C(C#N)c2ccc3c(C(F)(F)F)cc(C(F)(F)F)nc3n2)cc1` (stereo not given): the cytotoxicity is -12.2%. The value for `CCOC(=O)CNC(=O)C(Cc1ccccc1)NS(=O)(=O)c1ccc2c(c1)CCC(=O)N2` (stereo not given) was 0.8%. The value for `O=C1C(Cl)=C(Nc2ccccc2O)C(=O)N1c1ccccc1` was -3.8%; that for `O=C(c1c[nH]c2ccc(F)cc2c1=O)N1CCCCCC1` was 67.1% (active); that for `COc1ccc(-n2nnnc2-c2cccnc2)cc1` was -4.2%. Take `O=C(COc1ncnc2ccccc12)NC1CCS(=O)(=O)C1` (stereo not given): the cytotoxicity was 0.3%.

As to `COc1ccc(C2=NOC(C(=O)NCc3ccc(F)cc3)C2)cc1` (stereo not given), the cytotoxicity was 7%. For the compound `N#CC1=C(N)C(C#N)(C#N)[C@H](c2ccoc2)[C@H]2CN(Cc3ccccc3)CC=C12`, the cytotoxicity was 66.1% (active). The figure for `CCCCS(=O)(=O)c1sc2nc(C)cc(C)c2c1N` is 12.9%; for `COc1ccc(-c2cn3cc(Cl)ccc3n2)cc1OC` it is 98.8% (active); for `CCn1c(SCC(=O)c2cc(C)n(-c3ccc(C(=O)OC)cc3)c2C)nnc1-c1cccnc1` it is 69.6% (active).

`COc1ccc(S(=O)(=O)N2c3cc(Cl)ccc3Oc3nc4ccccc4nc32)cc1`: the cytotoxicity was 70.2% (active). `COc1ccc(-c2cc(C(=O)N3CCN(c4ccccn4)CC3)c3ccccc3n2)cc1`: the cytotoxicity was 3.7%. The value for `CCOc1ccc2nc(NC(=O)C3CCN(c4cnccn4)CC3)sc2c1` was -5.6%; that for `CCc1ccc2nc(SCC(=O)N3CC(=O)Nc4ccccc43)c(C#N)cc2c1` was -5.8%.

Consider `O=C1C2CC=C(Cl)CC2C(=O)N1c1ncn[nH]1` (stereo not given), for which the cytotoxicity is -1.3%. Consider `O=C(CN(C1CCCCC1)S(=O)(=O)c1ccccc1)NCc1cccnc1`, for which the cytotoxicity was 1.3%. Consider `Cc1occc1-c1nnc(SCC(=O)c2ccc(F)cc2)n1Cc1ccco1`, for which the cytotoxicity is -0.9%. Turning to `Cc1cccc(-n2nnnc2SCC(=O)NCCN2C(=O)CSC2=O)c1`, the cytotoxicity was -3.3%. Turning to `O=C1NC(c2ccccc2)=C(c2nc3ccccc3s2)C(c2ccc(F)cc2)N1` (stereo not given), the cytotoxicity was -3.1%.

For the compound `O=C1NCCCC1C(=O)N1CCN(C(=O)c2ccco2)CC1` (stereo not given), the cytotoxicity was 1.1%. Consider `CCOC(=O)COc1cccc2c(=O)n(CC(=O)NCc3ccc4c(c3)OCO4)ccc12`, for which the cytotoxicity is 13.3%. The figure for `CCc1cc(=O)oc2cc(OCC(=O)N(CC)CC)c(Cl)cc12` is 2.2%. As to `Cc1cc(C)c2c(c1)cc(C)c1nnc(SCC(=O)Nc3cc(C)on3)n12`, the cytotoxicity was 20.3%. As for `Cc1c(C(=O)OCCOC(C)C)[nH]c2c1C(=O)CC(C)(C)C2`, the cytotoxicity was -5.6%. As to `Cn1c(SCc2ccon2)nc2ccccc2c1=O`, the cytotoxicity is 2.4%.

Consider `O=C(CCn1cccc1)Nc1ccccc1F`, for which the cytotoxicity is -5.1%. The figure for `O=C(CCn1c(=O)sc2ccccc21)NCCN1CCOCC1` is 4.4%. The figure for `O=C(CCNS(=O)(=O)c1ccccc1F)NCc1ccc2c(c1)OCO2` is -0.4%; for `CSc1ccc2c(c1)N(CCC1CCCCN1C)c1ccccc1S2` (stereo not given) it is 82.9% (active); for `CSC1=Nc2sc3c(c2C2=NCCN12)CCCC3` it is 7.2%.

For the compound `Cc1cccc(NS(=O)(=O)c2cccc3cccnc23)n1`, the cytotoxicity is 9%. The figure for `CN(C)CC(C(=O)c1ccccc1)c1ccccc1` (stereo not given) is 57.7% (active); for `CC(C)(C)NC(=O)c1ccccc1-c1nc(-c2ccccc2Cl)no1` it is -5.2%. `Cc1ccsc1C(=O)N1CC(=O)Nc2ccccc21`: the cytotoxicity is -1.3%. The figure for `CSc1nc2ccccc2n1C(=O)Oc1ccccc1` is 13.7%; for `CCOc1cc(N2CCOCC2)c(OCC)cc1NS(=O)(=O)c1ccc(Cl)s1` it is 51.9% (active); for `Nc1nc(SCc2ccc(Cl)cc2)[nH]c(=O)c1-c1ccccc1` it is 1.6%. The figure for `C=CCN=C(NC#N)SCCc1ccccc1` is -4.6%; for `COc1ccc(OC)c(C2CC(=O)c3c([nH]c(C(=O)OC(C)C)c3C)C2)c1` (stereo not given) it is 10.6%; for `CCOC(=O)N1CCC(NC(=O)c2ccc3c(c2)sc2nc(-c4cccc(OC)c4)cn23)CC1` it is 11.5%. In the case of `CC(=O)N1CCCc2cc(S(=O)(=O)N(CC(C)C)CC(C)C)ccc21`, the cytotoxicity was -25.7%. Regarding `Cc1cccc(-c2nnc3n2N=C(c2ccccc2)CS3)c1`, the cytotoxicity is 5.5%.

As to `CCc1cccc(CC)c1NC(=O)CSc1nnc(C(C)C)n1CC`, the cytotoxicity was 0.9%. The figure for `Cn1c(N)c(C(=O)COC(=O)c2cc(C(F)(F)F)nc3ccccc23)c(=O)n(Cc2ccccc2)c1=O` is 5.9%; for `N#CC1=C(N)Oc2cc(O)ccc2C1c1ccncc1` (stereo not given) it is -6.2%; for `COC(=O)[C@@H]1C[C@H]2CC[C@H](O)C[C@H]2N1Cc1ccc(-c2ccccc2)cc1` it is 68.8% (active).

`Cn1c(SCC(=O)N2CCCc3ccccc32)nnc1-c1c[nH]c2ccccc12`: the cytotoxicity is 2.9%. In the case of `Cn1c(Cn2nnc3ccccc32)nnc1SCC(=O)NCc1ccc2c(c1)OCO2`, the cytotoxicity was -4.4%. With `CCn1cnc2scc(-c3ccccc3)c2c1=O`, the cytotoxicity was 6%.

Consider `O=C(O)C1CC=CCC1C(=O)Nc1ccc(S(=O)(=O)N2CCCc3ccccc32)cc1` (stereo not given), for which the cytotoxicity is -8.5%.

Consider `CCn1c(=O)n(CC)c2cc(S(=O)(=O)N3CCC(c4ccccc4)CC3)ccc21`, for which the cytotoxicity is -6.5%. The value for `CCN1C(=O)/C(=C\N2CCCCCC2)SC1=S` was -5.6%; that for `C/C=C/COC(=O)c1[nH]c2c(c1C)C(=O)CC(c1ccco1)C2` (stereo not given) was 65.5% (active); that for `CC(=O)OC(Cn1ccnc1)c1ccccc1` (stereo not given) was 7.8%.

`CC1CCCN(S(=O)(=O)c2ccc(NC(=O)CN3CCN(C)CC3)cc2)C1` (stereo not given): the cytotoxicity is -6.1%.

The record behind these values is PubChem BioAssay AID620 (Sanford-Burnham Center for Chemical Genomics, 2007).
